High-throughput results from PubChem.
Mtb hypoxia inh: Mtb hypoxia fluorescent reporter inhibition; AID 1159583; M. tuberculosis hypoxia-regulated fluorescent reporter, fluorescence; 0.1% of 300,000 active; fluorescence inhibition, % (no concentration beside the values); in the data active = fluorescence inhibition mostly above about 23%, no sharp cut-off; inactive = mostly below about 17%
CCHF vOTU inh: CCHFV vOTU protease inhibition; Pep-AMC fluorescence; inhibition, % at 11.5 µM; 0.55% of 370,000 active; AID 651958; in the data active = inhibition above about 30%
BJeLR viability: BJeLR cell viability loss; BJeLR (HRASV12) viability, CellTiter-Glo ATP luminescence, 48 h; inhibition, % (test concentration not listed); 0.17% of 300,000 active; AID 1554; in the data active = inhibition above about 50%
Sa ugtP lethal: growth inhibition of S. aureus ugtP deletion strain; growth inhibition, % (no concentration beside the values); 0.54% of 330,000 active; AID 1259309; S. aureus RN4220 ugtP deletion, OD600 growth, 16 h; in the data active = growth inhibition above about 68%
RecA splice inh: Mtb RecA intein splicing inhibition; P9WHJ3; inhibition, % (test concentration not listed); cell-free RecA intein splicing, fluorescence; AID 2221; 0.75% of 290,000 active; in the data active = inhibition above about 30%
Target sequence (P9WHJ3 whole entry, looked up, canonical isoform): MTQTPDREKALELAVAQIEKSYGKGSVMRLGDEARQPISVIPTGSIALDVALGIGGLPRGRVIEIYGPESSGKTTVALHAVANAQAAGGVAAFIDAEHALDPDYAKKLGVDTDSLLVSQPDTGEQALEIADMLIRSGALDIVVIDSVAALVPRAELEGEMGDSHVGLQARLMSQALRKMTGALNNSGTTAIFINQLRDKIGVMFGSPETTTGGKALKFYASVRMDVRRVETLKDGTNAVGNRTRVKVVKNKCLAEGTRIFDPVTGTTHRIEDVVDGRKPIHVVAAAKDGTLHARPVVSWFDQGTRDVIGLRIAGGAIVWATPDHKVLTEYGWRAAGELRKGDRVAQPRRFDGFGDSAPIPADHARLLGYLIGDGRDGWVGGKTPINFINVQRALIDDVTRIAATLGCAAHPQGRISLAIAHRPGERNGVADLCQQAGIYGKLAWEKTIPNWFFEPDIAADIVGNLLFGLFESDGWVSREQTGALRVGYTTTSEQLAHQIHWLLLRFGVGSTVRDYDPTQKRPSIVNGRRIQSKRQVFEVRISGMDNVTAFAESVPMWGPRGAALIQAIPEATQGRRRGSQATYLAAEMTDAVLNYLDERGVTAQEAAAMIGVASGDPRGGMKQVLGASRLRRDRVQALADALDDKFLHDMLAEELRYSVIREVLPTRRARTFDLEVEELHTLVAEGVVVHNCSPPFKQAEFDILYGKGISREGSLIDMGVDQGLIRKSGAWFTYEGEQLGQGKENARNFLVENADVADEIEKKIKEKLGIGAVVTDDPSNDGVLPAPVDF
RN4220 kill: kills Staphylococcus aureus RN4220. inhibition, % (test concentration not listed). S. aureus RN4220 growth, OD600, 16 h. 0.33% of 330,000 active; in the data active = inhibition above about 85%
Numbers stand for hits; n = inactive; x = no result shown. Most compounds without a hit are left out; they make up all but 1.6% or so of the library.

SMILES	Mtb hypoxia inh	CCHF vOTU inh	BJeLR viability	Sa ugtP lethal	RecA splice inh	RN4220 kill
CCCC1CC(C(=O)NC(C(C)O)C2OC(SC)C(O)C(O)C2O)N(C)C1 (configuration not stated)	x	x	x	99	x	100
O=C(OCn1ncc(Br)c(Br)c1=O)c1c(F)cccc1F	x	x	n	x	53	x
CCc1cccc(N=c2c([N+](=O)[O-])nn(-c3ccc(Cl)cc3)n2O)c1	n	n	n	92	n	95
COC(=O)c1c(NC(=S)Nc2cc(OC)c(Cl)cc2OC)sc2c1CCCCC2	n	n	n	n	n	n
Cc1cccc2c1NC(=O)/C2=C\C(=O)c1cccs1	n	n	n	97.6	n	96.6
CCCCN1C(=S)NCC1c1ccccc1 (configuration not stated)	n	x	x	n	x	n
Cc1nnc(SCC2=C(C(=O)O)N3C(=O)C(NC(=O)Cn4ncc(Cl)c4C)C3SC2)s1 (configuration not stated)	x	n	n	99	n	99
CCOC1=C/C(=C/c2c(N)n3oc(C)cc3nc2=O)C=CC1=O	n	x	x	n	38	n
O=C(NN=Cc1ccncc1)c1cccc(NN=Cc2ccncc2)c1	n	x	x	n	x	n
CCn1c(C)nc2cc(-c3nc4n(n3)Cc3ccccc3-4)ccc21	n	x	63	n	n	n
CC(=O)OC1C[C@@]2(C)C(CC(O)C3[C@@]4(C)CCC(O)C(C)C4CC[C@@]32C)C1=C(CCC=C(C)C)C(=O)O (some centres not stated)	x	x	x	99.9	x	99.7
CCC(C)NC(=O)CCC(=O)OC1O[C@H]2OC3(C)CC[C@H]4[C@H](C)CCC(C1C)C24OO3 (some centres not stated)	74.1	n	n	n	n	n
N#CC(C#N)=C(Nc1ccc(F)cc1)SCc1cccc(F)c1	n	n	n	98	n	99
C#CCOCCOCCOCCNc1nc(N2CCN(C(=O)Cn3cc(CCO)nn3)CC2)nc(N2CCN(C(=O)C(C(C)CC)n3cc(CCCN=C(N)N)nn3)CC2)n1 (configuration not stated)	n	x	x	n	x	n
Cc1ccc(NC(=O)c2cc(S(=O)(=O)N3CCCCC3)ccc2N2CCOCC2)cc1S(=O)(=O)N(C)C	26	n	x	n	x	n
CC(C)(C)NC(=O)C1CN(Cc2cccnc2)CCN1CC(O)CC(Cc1ccccc1)C(=O)NC1c2ccccc2CC1O (configuration not stated)	n	x	x	n	x	n
COc1ccc(C(=O)Nc2ccc3c(c2)C(=O)c2ccccc2C3=O)cc1OC	n	n	n	n	n	n
CCn1cc(C(=O)O)c(=O)c2cc(F)c(N3CCN(C(=O)Nc4ccccc4)CC3)cc21	n	n	n	96	n	n
O=C1COc2ccc(C(=O)CCl)cc2N1	x	n	n	x	32	x
O=C(CCCN1C(=O)/C(=C\c2cccs2)SC1=S)Nc1ccc(O)cc1	n	n	n	n	66.6	n
Cc1cc(C)n(CC(=O)NC2C(=O)N3C(C(=O)O)=C(CSc4nnc(C)s4)CSC23)n1 (configuration not stated)	x	n	x	100	n	100
CC1OC(OC2C(COC3OC(CO)C(O)C(O)C3O)OC(OC3CC[C@]4(C)C(CC[C@@]5(C)C4CC=C4C6CC(C)(C)CC[C@]6(CO)C(O)C[C@]45C)C3(C)C)C(O)C2O)C(O)C(O)C1O (some centres not stated)	n	x	x	n	x	n
Oc1ccc(/C=N/N=C/c2ccc(O)c(O)c2)cc1O	x	n	n	x	n	x
CC=C(NC(C)=O)c1ccccc1	n	x	x	n	x	n
O=C(NN=Cc1cc([N+](=O)[O-])ccc1O)C1C2CCCCC21 (configuration not stated)	n	x	x	n	x	88.7
SMILES	Mtb hypoxia inh	CCHF vOTU inh	BJeLR viability	Sa ugtP lethal	RecA splice inh	RN4220 kill
O=C(NN=Cc1ccc([N+](=O)[O-])o1)C1COc2ccccc2O1 (configuration not stated)	x	x	x	n	x	n
CC(C)(O)C1CC[C@@](C)(C2CC[C@]3(C)C2C(O)CC2[C@@]4(C)CCC(O)C(C)(C)C4C(OC4OC(CO)C(O)C(O)C4OC4OC(CO)C(O)C(O)C4O)C[C@]23C)O1 (some centres not stated)	n	x	x	n	x	n
C=CCNC(=O)C(C#N)=Cc1c(N(Cc2ccccc2)Cc2ccccc2)nc2ccccn2c1=O	n	x	x	n	x	n
CCOC(=O)c1c(NC(=O)C=CC(=O)O)sc(C)c1-c1ccccc1	n	x	x	n	x	n
CCOC(=O)c1c(NC(=O)COC(=O)c2ncc(Cl)c(Cl)c2Cl)sc(C(=O)N(C)C)c1C	n	x	n	n	38	n
CN(C)NC(=S)Nc1ccc(Cl)cc1	n	n	n	n	x	n
O=C1C(Cl)=C(NCC2CCCO2)C(=O)N1c1ccccc1 (configuration not stated)	n	n	n	n	33	n
CNCC1Oc2c(NS(=O)(=O)c3ccc(F)cc3)cccc2C(=O)N(C(C)CO)CC1C (configuration not stated)	n	x	x	n	x	n
O=Cc1cc2ccccc2nc1SCc1ccc(Cl)c(Cl)c1	x	n	55	99	n	n
O=C1C2C(c3ccc(Cl)cc3)N3C(=O)N(c4cccc(Br)c4)C(=O)[C@@]3(Cc3ccc(Cl)cc3)C2C(=O)N1C1CCCCC1 (some centres not stated)	n	x	x	n	x	n
OCCN(CCO)c1ccc2ccccc2c1	n	n	n	n	n	n
CC1CN(c2nc3ccccc3cc2-c2ccccc2)CC(C)O1 (configuration not stated)	n	n	n	91	n	n
COc1cc(-c2nc3ccc4ccccc4c3c3c2CCC3)ccc1O	n	n	n	101	n	99
C=C(COC(=O)CCC(=O)O)CC1CC(O)[C@]2(C)OC3CC4OC5C[C@]6(C)O[C@]7(C)CCC8OC9C[C@]%10(C)OC%11C(C)=CC(=O)OC%11CC%10OC9CC(C)C8OC7CC6O[C@]5(C)CC=CC4OC3CC2O1 (some centres not stated)	n	x	x	n	x	n
O=C(COc1ccc(Cl)cc1Cl)NNC(=S)NC(=O)c1ccco1	n	n	n	90	n	93
O=C(Nc1ccccc1Cl)ON=C1c2ccccc2-c2ccccc21	n	x	n	95	n	n
CCN(CC)c1ccc(/C=N/Nc2nc3ccccc3[nH]2)c(O)c1	x	n	60.3	x	n	x
CN(C)CCCNC(=O)c1ccccn1	n	n	n	n	n	n
CCCCCCN1C(=O)CC(NC(=O)OCC2c3ccccc3-c3ccccc32)C/C=C\C1C(C)C (configuration not stated)	n	n	x	n	x	n
CN1C(=O)C(=CC(=O)c2cccs2)c2ccccc21	n	x	x	n	x	n
COc1ccc(N=C2S/C(=C\c3ccc(Cl)c([N+](=O)[O-])c3)C(=O)N2CCN(C)C)cc1	x	n	59	x	n	x
CCCCCCCCCCCCN1C(CC(=O)O)c2cc(F)ccc2S1(=O)=O (configuration not stated)	n	x	x	n	x	n
Cc1cc(Br)c2c(c1)/C(=C/C(=O)c1cccs1)C(=O)N2	n	n	n	n	78.1	n
Cc1ccc(-n2nnnc2C(Cl)c2nnnn2-c2ccc(C)cc2)cc1	n	n	n	99	n	97
